Source: PubChem BioAssay (NCI)
About 79,000 compounds went through this panel and 15% of them were active in at least one assay; those are over-represented in the sample as a whole. Cut-off read from the data, not from the text of the source: active = growth inhibition above about 70%; inactive = the rest.

Legend:
[1] = NCI Yeast Anticancer Drug Screen. Data for the rad50 strain (AID 155);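 note: 0% = growth of vehicle-only cultures of the same strain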; conditions: S. cerevisiae rad50 strain growth inhibition; at 50.0 µM; active compounds read high
Procedure, shortened: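 Readout: growth inhibition relative to vehicle-treated cultures. Compound exposure was carried out in a genetically defined yeast strain deficient in DNA damage repair.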

[2] = NCI Yeast Anticancer Drug Screen. Data for the mec2-1 strain (AID 157); conditions: S. cerevisiae mec2-1 strain, at 50.0 µM, active compounds read high
Procedure, shortened: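 Strain: mec2-1 (DNA repair/cell cycle alteration). Compound exposure, then growth measured; inhibition expressed relative to vehicle.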

[3] = NCI Yeast Anticancer Drug Screen. Data for the sgs1 mgt1 strain (AID 161);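 note: 0% = growth of cultures given vehicle only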; conditions: S. cerevisiae sgs1 mgt1 strain, at 50.0 µM, active compounds read high
Procedure, shortened: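 Inhibition of yeast growth, normalised to vehicle-treated controls, is reported for a strain bearing genetic alterations in DNA damage repair.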

[4] = NCI Yeast Anticancer Drug Screen. Data for the cln2 rad14 strain (AID 165);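 note: 0% = growth equal to vehicle treated cultures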; conditions: S. cerevisiae cln2 rad14 strain, at 50.0 µM, active compounds read high
Procedure, shortened: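 Compounds are applied to the cln2 rad14 yeast strain, and growth is then compared with that of vehicle-treated cultures to give inhibition.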

[5] = NCI Yeast Anticancer Drug Screen. Data for the bub3 strain (AID 167); conditions: S. cerevisiae bub3 mutant strain, at 50.0 µM, active compounds read high
Procedure, shortened: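 Readout: yeast growth inhibition, expressed relative to vehicle-only wells. The test organism is a mutant strain from a panel with lesions in DNA repair or checkpoint genes.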

[6] = NCI Yeast Anticancer Drug Screen. Data for the mlh1 rad18 strain (AID 175); conditions: S. cerevisiae mlh1 rad18 strain growth inhibition; at 50.0 µM; active compounds read high
Procedure, shortened: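 Read-out is yeast growth inhibition, calculated against vehicle-only controls. The compound was applied to a strain engineered with DNA damage repair alterations.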

Measured: growth inhibition

COc1ccc(C2Oc3cc(OC)c(OC)cc3C2CCl)cc1OC (centres undefined)
inactive: [1] -20.1% | [2] 1.85% | [3] -46.8% | [4] -0.4% | [5] -26.9% | [6] -35.2%

O=[N+]([O-])c1ccc(OS(=O)(=O)Cc2ccccc2)cc1
inactive: [1] 3.8% | [2] -9.35% | [3] 8.95% | [4] -36.6% | [5] 3.95% | [6] -9.25%

Cc1ccccc1-n1c(C)nc2cc(NC(N)=S)ccc2c1=O
inactive: [1] -19.1% | [2] -3.05% | [3] 0% | [4] -24.5% | [5] -5.9% | [6] -17.7%

NC1C=NNC1=O (centres undefined)
inactive: [1] -11.1% | [2] -7.95% | [3] -9.5% | [4] -13.2% | [5] -10.1% | [6] -23.9%

Nc1cnccn1
inactive: [1] 1.55% | [2] 4.1% | [3] 0.75% | [4] -4.3% | [5] 9.3% | [6] -10.6%

CCOC(=O)CCC(C(=O)OCC)N1C(=O)c2ccccc2C1=O (centres undefined)
inactive: [1] 1% | [2] 6.75% | [3] 8.25% | [4] 11.8% | [5] 23.8% | [6] -1.7%

CN(C)C=Nc1c(Br)cc(Br)c2nonc12
inactive: [1] -26.7% | [2] -31.1% | [3] -32.5% | [4] -23.8% | [5] -22.9% | [6] -8.45%

O=C1C(Cl)N(c2ccc([N+](=O)[O-])cc2)C1c1c[nH]c2ccccc12 (centres undefined)
inactive: [1] -4.2% | [2] -38.6% | [3] -0.3% | [4] 8.75% | [5] 19.2% | [6] -31.4%

OC(Cc1ccccc1)c1ccccc1 (centres undefined)
inactive: [1] -21.9% | [2] -19.8% | [3] -24.8% | [4] 16.2% | [5] -5.15% | [6] 1.5%

O=C1NC(=O)C2(CCCC2=Nc2ccc(Br)cc2)C2C=CN(Cc3ccccc3)C=C12 (centres undefined)
inactive: [1] 0.25% | [2] -4.25% | [3] 6.3% | [4] 2.4% | [5] 3.65% | [6] 35.2%

Cc1ccc(-c2c3c(n(C4OC(CO)C(O)C(O)C4O)c(=S)c2C#N)CC(C)(C)CC3=O)cc1 (centres undefined)
inactive: [1] 23.5% | [2] 13.7% | [3] -4.45% | [4] -8.95% | [5] 9.15% | [6] 11.8%

Nc1cc(=O)n(-c2ccccc2)nc1Cl
inactive: [1] 2.05% | [2] 4.4% | [3] -2.25% | [4] -18.6% | [5] 3.1% | [6] 0.2%

Cc1nc2ccccc2c(=O)n1NC(=S)Nc1ccccc1
inactive: [1] -40.9% | [2] -57.1% | [3] -41.5% | [4] 7.85% | [5] -32.4% | [6] -59.5%

CCCCC1CC(c2ccc(Cl)cc2)=NO1 (centres undefined)
inactive: [1] 26.9% | [2] -7% | [3] 16.6% | [4] -1.55% | [5] 3.75% | [6] 20.2%

CCOC(=O)CN(C=O)C(C)c1ccccc1 (centres undefined)
inactive: [1] 13.1% | [2] 18.4% | [3] 4.4% | [4] 3.7% | [5] 33.6% | [6] 20.9%

NC(=S)N/C=C(/c1ccc(Cl)cc1Cl)S(=O)(=O)Cc1ccc(Cl)cc1Cl
inactive: [1] 6.85% | [2] -6.7% | [3] 9.6% | [4] 6.95% | [5] 0.2% | [6] 9.7%

Clc1ccccc1CSc1cc(SCc2ccccc2Cl)nc(SCc2ccccc2Cl)n1
inactive: [1] -8% | [2] -2.75% | [3] -2.25% | [4] 23.3% | [5] -7.3% | [6] 22%

CC(C1CCCC1=O)C1CCCC1=O (centres undefined)
inactive: [1] -1.1% | [2] -17.8% | [3] -5.05% | [4] 5.35% | [5] -11.9% | [6] -10.4%

Cc1ccc(-c2nc3ccccc3c(=O)o2)cc1
inactive: [1] 11.4% | [2] -9.05% | [3] -6.05% | [4] -8.6% | [5] 4.75% | [6] 14.3%

Oc1ccccc1C1N=NC2=C(CCCC2)N1O (centres undefined)
inactive: [1] -12.9% | [2] -26.4% | [3] -2.5% | [4] -12.1% | [6] -7.15%

CN(C)[C@@H]1C(=O)C(C(=O)NCNC2CC(C)(C)N(O)C(C)(C)C2)=C(O)C2(O)C(=O)C3=C(O)c4c(O)cccc4[C@@](C)(O)C3CC12 (some centres undefined)
inactive: [1] -1.2% | [2] 30.6% | [3] 2.55% | [4] -37% | [6] 24.6%
